These results are taken from PubChem BioAssay AID743025 (Vanderbilt Specialized Chemistry Center, 2013).

The source made the active and inactive calls.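 The calls were made as follows: active = IC50 below 10 µM at human M5 in a calcium flux test, acting as a negative modulator; inactive = the rest.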

Sequence of Muscarinic acetylcholine receptor M5 (Homo sapiens) (P08912 whole entry, looked up): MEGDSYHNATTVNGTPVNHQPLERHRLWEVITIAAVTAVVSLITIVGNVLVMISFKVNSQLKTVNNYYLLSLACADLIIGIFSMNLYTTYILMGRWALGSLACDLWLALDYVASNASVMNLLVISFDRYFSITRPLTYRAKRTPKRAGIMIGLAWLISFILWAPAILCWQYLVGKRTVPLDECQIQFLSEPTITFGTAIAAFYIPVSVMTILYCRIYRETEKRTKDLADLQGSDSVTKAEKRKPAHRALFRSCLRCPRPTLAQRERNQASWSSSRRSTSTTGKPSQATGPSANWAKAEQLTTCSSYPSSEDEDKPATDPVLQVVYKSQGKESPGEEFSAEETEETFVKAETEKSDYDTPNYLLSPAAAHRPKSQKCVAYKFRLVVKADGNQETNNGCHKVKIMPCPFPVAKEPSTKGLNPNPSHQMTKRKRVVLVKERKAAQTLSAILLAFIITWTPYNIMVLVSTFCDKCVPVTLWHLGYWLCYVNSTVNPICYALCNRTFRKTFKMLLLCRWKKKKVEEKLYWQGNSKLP

The test addresses Muscarinic acetylcholine receptor M5 (Homo sapiens) (UniProt P08912). As to the kind of experiment: M5 muscarinic receptor negative allosteric modulators, cell-based, single concentration, human M5 (AID 743025). The note with it: CHO-K1 hM5, ACh EC80 calcium flux, Fluo-4; at 10 µM; stronger effect = lower value. On the technique in general: A change in cytosolic calcium serves as a functional read-out for many receptors and channels.
As to `Cc1ccc(C23c4ccccc4C(=O)N2CCN3C(=O)c2cc(F)cc(F)c2)cc1` (stereo unspecified), the activity remaining is 2.43% (active). The figure for `O=C(c1ccncc1)N1CCN2C(=O)c3ccccc3C12c1ccccc1` (stereo unspecified) is 98.6% (inactive); for `O=C(c1ccc(C(F)(F)F)cc1)N1CCN2C(=O)c3ccccc3C12c1ccc(Cl)cc1` (stereo unspecified) it is 2.04% (active); for `O=C(c1ccc(OC(F)(F)F)cc1)N1CCN2C(=O)c3ccccc3C12c1ccc(Cl)cc1` (stereo unspecified) it is 1.2% (active). In the case of `O=C(c1ccccc1F)N1CCN2C(=O)c3ccccc3C12c1ccccc1` (stereo unspecified) it was 85.8% (inactive). Regarding `O=C(c1ccc(Cl)cc1)N1CCN2C(=O)c3ccccc3C12c1ccccc1` (stereo unspecified), the activity remaining is 89.9% (inactive).

For `O=C(c1ccc(C(=O)C(F)(F)F)cc1)N1CCN2C(=O)c3ccccc3C12c1ccccc1` (stereo unspecified), the activity remaining was 90% (inactive). The figure for `O=C(c1cccc(C(F)(F)F)c1)N1CCN2C(=O)c3ccccc3C12c1ccc(Cl)cc1` (stereo unspecified) is 1.89% (active); for `O=C(c1ccc(F)cc1)N1CCN2C(=O)c3ccccc3C12c1ccc(F)cc1` (stereo unspecified) it is 69.7% (inactive). With `O=C(c1ccc(C(F)(F)F)cc1)N1CCN2C(=O)c3ccccc3C12c1ccc(F)cc1` (stereo unspecified), the activity remaining was 70.2% (inactive).

`O=C1c2ccccc2C2(c3ccc(F)cc3)NCCN12` (stereo unspecified): the activity remaining is 77.6% (inactive). The figure for `Cc1ccc(C(=O)N2CCN3C(=O)c4ccccc4C23c2ccc(F)cc2)cc1` (stereo unspecified) is 67.9% (inactive). With `O=C(c1ccc(SC(F)(F)F)cc1)N1CCCN2C(=O)c3ccccc3C12c1ccc(Cl)cc1` (stereo unspecified), the activity remaining is 78.5% (inactive). The figure for `Cc1ccc(C(=O)N2CCCN3C(=O)c4ccccc4C23c2ccc(Cl)cc2)cc1` (stereo unspecified) is 74.8% (inactive); for `O=C(c1ccc(SC(F)(F)F)cc1)N1CCN2C(=O)c3ccccc3C12c1ccc(Cl)cc1` (stereo unspecified) it is 4.43% (active). The figure for `O=C(c1ccco1)N1CCN2C(=O)c3ccccc3C12c1ccccc1` (stereo unspecified) is 81.3% (inactive); for `O=C(c1ccccc1)N1CCN2C(=O)c3ncccc3C12c1ccccc1` (stereo unspecified) it is 78.7% (inactive). For `CSc1ccc(C23c4ccccc4C(=O)N2CCN3C(=O)c2ccc(F)c(F)c2)cc1` (stereo unspecified), the activity remaining is 14.6% (active).

With `O=C1c2ccccc2C(c2ccccc2)N1c1ccccc1` (stereo unspecified), the activity remaining is 82.3% (inactive).

As for `O=C(c1ccc(F)cc1)N1CCN2C(=O)c3ccccc3C12c1ccc(Cl)cc1` (stereo unspecified), the activity remaining is 78.8% (inactive).

With `O=C(c1ccccn1)N1CCN2C(=O)c3ccccc3C12c1ccc(Cl)cc1` (stereo unspecified), the activity remaining was 88.9% (inactive).
